The campaign covered roughly 39,000 compounds. About 3,300 (8.5%) were called active. The full list was thinned out, with actives kept by preference.
Each compound was assayed on HepG2 (assay: cytotoxicity call (relative viability < 0.9)). Conditions: 10 µM.

SMILES	cytotoxicity call
Cn1c(=O)c2c(nc(S(C)(=O)=O)n2C)n(C)c1=O	active
CN1CCN(C(=O)C[C@@H]2CC[C@H]3[C@H](COc4ccc(NC(=O)c5cscn5)cc4C(=O)N3C)O2)CC1	inactive
Cc1ccc(S(=O)(=O)Nc2ccc3c(c2)C(=O)N([C@@H](C)CO)C[C@@H](C)[C@@H](CN(C)Cc2ccc4c(c2)OCO4)OCCCC[C@H](C)O3)cc1	inactive
C[C@@H]1CCCCO[C@H](CN(C)CC2CCCCC2)[C@@H](C)CN([C@H](C)CO)C(=O)c2cc(NS(=O)(=O)c3ccc(F)cc3)ccc2O1	inactive
C=CCNC(=O)[C@H]1[C@@H]2C(=O)O[C@@H](c3ccccc3)[C@@H](c3ccccc3)N2[C@@H](c2ccccc2OCCO)[C@]12C(=O)N(C(=O)OCCOC)c1ccc(C#CC3(O)CCCCCC3)cc12	active
O=C(C[C@H]1C[C@@H]2c3cc(NS(=O)(=O)c4ccc(F)cc4)ccc3O[C@@H]2[C@H](CO)O1)NCc1ccccc1	inactive
COc1ccc(NC(=O)N(C)C[C@@H]2OCCCC[C@@H](C)Oc3ccc(NC(=O)Cc4ccccc4)cc3C(=O)N([C@H](C)CO)C[C@@H]2C)cc1	inactive
C[C@@H]1CN([C@@H](C)CO)C(=O)CCCn2nncc2CO[C@H]1CN(C)C(=O)Nc1ccc2c(c1)OCO2	inactive
CCn1cc(C(=O)O)c(=O)c2cc(F)c(N3CCNC(C)C3)c(F)c21.Cl (stereo unspecified)	inactive
CC(=O)C=C(O)CCC(=O)O	inactive
C[C@H](CO)N1C[C@H](C)[C@@H](CN(C)Cc2ccccc2)Oc2c(NC(=O)c3ccc(-c4nccs4)cc3)cccc2C1=O	inactive
C[C@H]1CN([C@@H](C)CO)C(=O)c2c(c3ccccc3n2C)-c2ccccc2CO[C@@H]1CN(C)Cc1ccccc1C(F)(F)F	inactive
COc1ccc(C(=O)Nc2ccc3c(c2)C(=O)N(C)[C@@H]2CC[C@H](CC(=O)NCC4CC4)O[C@H]2CO3)cc1	active
COc1ccc(C#Cc2ccc3c(c2)[C@]2(C(=O)N3)[C@H](C(=O)O)[C@H]3C(=O)O[C@H](c4ccccc4)[C@H](c4ccccc4)N3[C@@H]2c2ccccc2OCCO)cc1	inactive
CCN1C[C@]23CN(C(=O)c4cnccn4)C[C@@H](C[C@H]2S1(=O)=O)O3	inactive
C[C@@H]1CCCCO[C@H](CN(C)C(=O)Nc2cccc3ccccc23)[C@H](C)CN([C@@H](C)CO)C(=O)c2cc(NC(=O)c3ccncc3)ccc2O1	inactive
CC(=O)O[C@H]1CC(C)(C)C[C@H]2[C@]13CO[C@@]21CC[C@H]2[C@@]4(C)CC[C@H](O[C@@H]5OC[C@H](O[C@@H]6O[C@H](CO)[C@@H](O)[C@H](O)[C@H]6O[C@@H]6OC[C@@H](O[C@@H]7O[C@H](CO)[C@@H](O)[C@H](O)[C@H]7O)[C@H](O)[C@H]6O)[C@H](O)[C@H]5O[C@@H]5O[C@H](CO)[C@@H](O)[C@H](O)[C@H]5O)[C@@](C)(CO)[C@@H]4CC[C@@]2(C)[C@]1(C)C[C@H]3O	active
C[C@@H]1CN([C@@H](C)CO)C(=O)c2cc(NC(=O)NC3CCCCC3)ccc2O[C@H]1CN(C)Cc1ccc(C(F)(F)F)cc1	inactive
C[C@H](CO)N1C[C@H](C)[C@@H](CN(C)Cc2ccc(Oc3ccccc3)cc2)Oc2ccc(NC(=O)Nc3ccccc3)cc2CC1=O	inactive
C[C@H]1CN([C@@H](C)CO)C(=O)Cc2cc(NC(=O)NC3CCCCC3)ccc2O[C@H]1CN(C)Cc1ccc(C(F)(F)F)cc1	active
CO[C@H]1O[C@H](COC(=O)NCCCCCC(=O)NO)[C@@H](OC(=O)c2ccccc2)[C@H](OC(=O)Nc2ccccc2-c2ccccc2)[C@@H]1OC(=O)Nc1ccccc1-c1ccccc1	active
CCCNC(=O)N1C[C@@H](O)COC[C@@H]2O[C@@H](CC(=O)NCc3ccncn3)CC[C@H]21	inactive
C[C@@H]1CCCCO[C@H](CN(C)C(=O)Cc2ccccc2)[C@H](C)CN([C@@H](C)CO)C(=O)c2cc(NC(=O)c3ccccc3)ccc2O1	inactive
COc1ccc(NC(=O)Nc2ccc3c(c2)C(=O)N([C@@H](C)CO)C[C@H](C)[C@H](CN(C)Cc2ccc(Cl)c(Cl)c2)OCCCC[C@@H](C)O3)cc1	inactive
Cc1noc(C)c1S(=O)(=O)Nc1cccc2c1O[C@H](CN(C)C(=O)NC(C)C)[C@H](C)CN([C@@H](C)CO)C2=O	inactive
C[C@@H]1CCCCO[C@H](CN(C)S(=O)(=O)c2ccccc2)[C@H](C)CN([C@@H](C)CO)C(=O)c2cc(NC(=O)CCC(F)(F)F)ccc2O1	inactive

SMILES	cytotoxicity call
COc1cc2c(cc1OC)CN(C(=O)[C@@H]1[C@H]3C(=O)O[C@H](c4ccccc4)[C@H](c4ccccc4)N3[C@H](c3ccc(OCCO)cc3)[C@@]13C(=O)Nc1ccc(C#CC4(O)CCCCCC4)cc13)CC2	active
COc1ccc(C#Cc2ccc3c(c2)[C@]2(C(=O)N3)[C@H](c3ccccc3OCCO)N3[C@H](c4ccccc4)[C@H](c4ccccc4)OC(=O)[C@H]3[C@@H]2C(=O)NC[C@H](O)c2ccccc2)cc1	active
COc1ccc(S(=O)(=O)Nc2ccc3c(c2)C(=O)N([C@@H](C)CO)C[C@@H](C)[C@H](CN(C)C(=O)c2ccccc2)OCCCC[C@@H](C)O3)cc1	inactive
COc1ccc(NC(=O)Nc2ccc3c(c2)CC(=O)N([C@H](C)CO)C[C@@H](C)[C@H](CN(C)CC2CCCCC2)O3)cc1	inactive
Cc1noc(C)c1S(=O)(=O)N(C)C[C@@H]1OCCCC[C@@H](C)Oc2ccc(NC(=O)Nc3cccc4ccccc34)cc2C(=O)N([C@@H](C)CO)C[C@H]1C	inactive
C[C@H]1CN([C@@H](C)CO)S(=O)(=O)c2ccc(-c3ccc(C(=O)N(C)C)cc3)cc2O[C@@H]1CN(C)C(=O)Cc1ccccn1	inactive
CCS(=O)(=O)N1CCC(C(=O)N(C)C)CC1	inactive
CC(C)(C)c1nc(-c2cccc(NS(=O)(=O)c3c(F)cccc3F)c2F)c(-c2ccnc(N)n2)s1	inactive
CCOC(=O)CN(C#N)c1nc(C)cc(C)n1	inactive
CO[C@H]1CN(C)C(=O)c2ccc(NC(=O)C3CC3)cc2OC[C@@H](C)N(C(=O)C2CCOCC2)C[C@H]1C	inactive
O=C(C[C@@H]1C=C[C@@H](NC(=O)c2ccncc2)[C@@H](CO)O1)NCc1ccncn1	inactive
C[C@H](CO)N1C[C@H](C)[C@H](CN(C)S(=O)(=O)c2cn(C)cn2)Oc2ccc(NC(=O)NC3CCCCC3)cc2CC1=O	inactive
Cc1noc(C)c1NC(=O)N(C)C[C@@H]1OCCCC[C@@H](C)Oc2ccc(NC(=O)C3CCCCC3)cc2C(=O)N([C@@H](C)CO)C[C@H]1C	inactive
NCC[S@@](=O)c1c(-c2ccc(F)cc2)[nH]c2ccccc12	inactive
CCOC(=O)c1c(CNCCN(CC)CC)n(-c2ccccc2)c2cc(Br)c(OC)cc12	active
COc1ccc2c3c([nH]c2c1)[C@@H](CO)N(Cc1ccncc1)C[C@]13CCN(CC1)Cc1ccc(cc1)-c1ccccn1	inactive
C[C@H]1CN([C@@H](C)CO)S(=O)(=O)c2ccc(C#Cc3ccc(F)cc3)cc2O[C@@H]1CN(C)S(=O)(=O)c1ccc(F)cc1	inactive
C[C@@H]1CCCCO[C@H](CN(C)C(=O)Nc2ccccc2)[C@@H](C)CN([C@@H](C)CO)C(=O)c2cc(NC(=O)c3ccccc3)ccc2O1	inactive
COc1ccccc1OCC(O)COC(N)=O (stereo unspecified)	active
Cn1cnc(S(=O)(=O)N2C[C@H](O)COC[C@H]3O[C@H](CC(=O)NC4Cc5ccccc5C4)CC[C@@H]32)c1	inactive
CCS(=O)(=O)Nc1ccc2c(c1)C(=O)N(C)[C@H]1CC[C@@H](CC(=O)NCCOC)O[C@H]1CO2	inactive
N#CC1(N[C@@H](Cc2ccccc2)c2ccccc2)CCCCCC1	inactive
C[C@H](CO)N1C[C@H](C)[C@H](CN(C)C(=O)Cc2ccccc2)OCCCC[C@H](C)Oc2ccc(NC(=O)Nc3cccc4ccccc34)cc2C1=O	inactive
C[C@@H]1CCCCO[C@H](CN(C)S(=O)(=O)c2cccs2)[C@H](C)CN([C@H](C)CO)C(=O)c2cc(NC(=O)C3CCCCC3)ccc2O1	inactive
C[C@@H]1CN([C@@H](C)CO)C(=O)Cc2cc(NS(=O)(=O)c3ccc(F)cc3)ccc2O[C@@H]1CN(C)Cc1ccncc1	inactive
CC(C)CC(=O)N[C@H](C(=O)N[C@H](C(=O)N[C@@H](CC(C)C)[C@@H](O)CC(=O)N[C@@H](C)C(=O)N[C@@H](CC(C)C)[C@@H](O)CC(=O)O)C(C)C)C(C)C	inactive

SMILES	cytotoxicity call
C=CCOC(=O)[C@H]1[C@@H]2C(=O)O[C@@H](c3ccccc3)[C@@H](c3ccccc3)N2[C@@H](c2ccc(OCCOC(=O)[C@@H]3C[C@@H]4C(=O)NCC(=O)N4[C@@H]3c3cccc(OCCO)c3)cc2)[C@]12C(=O)Nc1ccc(I)cc12	inactive
C[C@@H]1CCCCO[C@H](CN(C)C(=O)C2CCCCC2)[C@H](C)CN([C@@H](C)CO)C(=O)c2cc(NC(=O)Cc3ccccc3)ccc2O1	inactive
CC(C)NC(=O)Nc1ccc2c(c1)C(=O)N([C@@H](C)CO)C[C@@H](C)[C@H](CN(C)C(=O)Nc1ccc(C(F)(F)F)cc1)OCCCC[C@H](C)O2	inactive
CC(C)NC(=O)Nc1ccc2c(c1)C(=O)N([C@H](C)CO)C[C@H](C)[C@H](CN(C)C(=O)Nc1cccc3ccccc13)OCCCC[C@H](C)O2	active
C[C@H]1CN([C@@H](C)CO)C(=O)c2cc(NC(=O)Nc3ccc(C(F)(F)F)cc3)ccc2O[C@H]1CN(C)C(=O)Nc1ccc(C(F)(F)F)cc1	inactive
C[C@@H]1CN([C@@H](C)CO)C(=O)Cc2cc(NC(=O)c3ccncc3)ccc2O[C@H]1CN(C)S(=O)(=O)c1cccs1	inactive
C=CCn1c(=O)c2cnc(Nc3ccc(N4CCN(C)CC4)cc3)nc2n1-c1cccc(C(C)(C)O)n1	active
C[C@@H]1CN([C@@H](C)CO)C(=O)c2cc(NS(=O)(=O)c3cccs3)ccc2O[C@@H](C)CCCCO[C@@H]1CN(C)C(=O)Nc1ccc(C(F)(F)F)cc1	inactive
C[C@H]1CN([C@@H](C)CO)C(=O)c2cc(C#CCN(C)C)cnc2O[C@@H]1CN(C)C(=O)CCN1CCCCC1	inactive
C[C@@H]1CCCCO[C@@H](CN(C)Cc2ccc3c(c2)OCO3)[C@@H](C)CN([C@H](C)CO)C(=O)c2cc(NS(=O)(=O)c3ccc(Cl)cc3)ccc2O1	active
C[C@@H]1CN([C@H](C)CO)C(=O)c2cc(NS(C)(=O)=O)ccc2O[C@@H](C)CCCCO[C@@H]1CN(C)C(=O)c1ccncc1	inactive
COc1ccc(NC(=O)Nc2ccc3c(c2)C(=O)N([C@H](C)CO)C[C@@H](C)[C@@H](CN(C)S(C)(=O)=O)O3)cc1	inactive
O=C(Nc1cccc2cccnc12)[C@@H]1[C@H](c2cccc(Br)c2)CC(=O)N1C(=O)OCc1ccccc1	inactive
CC(=O)Nc1cc2c(cc1N)OCCO2	inactive
C[C@@H]1CCCCO[C@H](CN(C)Cc2ccc3c(c2)OCO3)[C@@H](C)CN([C@@H](C)CO)C(=O)c2cc(NC(=O)CCC(F)(F)F)ccc2O1	inactive
COCC(=O)Nc1ccc2c(c1)C(=O)N(C)C[C@@H](OC)[C@H](C)CN(C(=O)Cc1ccccn1)[C@@H](C)CO2	inactive
COc1ccc(NC(=O)N(C)C[C@H]2OCCCC[C@H](C)Oc3ccc(NC(=O)C4CCCCC4)cc3C(=O)N([C@H](C)CO)C[C@H]2C)cc1	inactive
COc1ccc([C@H]([C@H](Cc2ccccc2)OC(C)=O)N(C/C=C/[C@@H](OC(C)=O)c2ccccc2)[C@@H](Cc2ccccc2)C(OC)OC)cc1	active
COc1ccc(CN(C)C[C@@H]2OCCCC[C@@H](C)Oc3ccc(NC(=O)Nc4cccc5ccccc45)cc3C(=O)N([C@H](C)CO)C[C@H]2C)cc1	active
COc1ccc(S(=O)(=O)N(C)C[C@H]2OCCCC[C@H](C)Oc3ccc(NS(=O)(=O)c4cn(C)cn4)cc3C(=O)N([C@@H](C)CO)C[C@H]2C)cc1	inactive
COC(=O)C[C@H]1CC[C@H]2[C@H](COc3ccc(NS(=O)(=O)c4ccccc4Cl)cc3C(=O)N2C)O1	inactive
C[C@@H]1CN([C@@H](C)CO)C(=O)c2cc(NC(=O)Nc3ccccc3)ccc2O[C@@H](C)CCCCO[C@H]1CN(C)C(=O)CCC(F)(F)F	inactive
C[C@H]1CCCCO[C@H](CN(C)C(=O)Nc2ccccc2)[C@@H](C)CN([C@@H](C)CO)C(=O)c2cc(NC(=O)C3CCCCC3)ccc2O1	inactive
C[C@H](CO)N1C[C@H](C)[C@@H](CN(C)S(=O)(=O)c2ccccc2F)Oc2ncc(C#Cc3ccccc3)cc2C1=O	inactive

— the antibiotic and cytotoxicity screens of Wong et al. (2023)
